{"source": "paper PMC7819943", "about": "“Rice protein-binding microarrays: a tool to detect cis-acting elements near promoter regions in rice”", "note": "Over roughly 68,000 sequences, “fluorescence intensity (a.u.)” has its median near 9,100; the highest 2% begin near 16,000. The list comes from a sample in which the highest values are over-represented; it also holds similar and randomly drawn sequences.", "data": [{"molecular_target": "OsWRKY34 (Oryza sativa, UniProt Q0JBA9 1-250)", "sequence (Q0JBA9 entry or part of it)": "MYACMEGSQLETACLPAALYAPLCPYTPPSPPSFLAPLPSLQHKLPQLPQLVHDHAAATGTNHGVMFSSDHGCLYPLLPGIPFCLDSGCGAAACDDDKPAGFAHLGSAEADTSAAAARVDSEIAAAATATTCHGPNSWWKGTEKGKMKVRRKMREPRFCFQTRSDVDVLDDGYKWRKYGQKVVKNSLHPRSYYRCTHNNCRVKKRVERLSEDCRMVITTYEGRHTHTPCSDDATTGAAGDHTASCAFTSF", "assay": "protein-binding microarray (RPBM); PBS, 2% BSA, 51.3 ng/ul salmon testes DNA, 50 uM zinc acetate, 200 nM TF, 25 C, 1 h; high values mean tight binding", "conditions": "protein: recombinant; tags: N-terminal polyhistidine and DsRed monomer fusion (pET32a); label: CyDye5-dUTP incorporated in the synthesized complementary strand; 3' TTTTT single-stranded linker to array surface; dsDNA, one strand shown", "procedure,_shortened": "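An Axon 4000B scanner gave the binding signal as per-feature fluorescence intensity in arbitrary units. This followed washing of a custom Agilent array that had been incubated for 1 h at 25 °C with 200 nM protein in PBS, 2% BSA, salmon testes DNA and 50 µM zinc acetate. The proteins were transcription factors fused at the N-terminus to polyhistidine and DsRed, expressed in E. coli BL21-CodonPlus and purified on Ni–NTA.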", "values": [{"sequence": "TCATTTCTGTGTGTGTTTTGGAGGTGGGTGAGGGTCTGTTCGGAGTCACCTAGTGCAG", "binding signal": "9920 fluorescence intensity (a.u.)"}, {"sequence": "TTTTGCGCGGATGGCCCTTTACTTTTCCCCTCTTGTCCTCCGGAGTCACCTAGTGCAG", "binding signal": "10400 fluorescence intensity (a.u.)"}, {"sequence": "TAGATCAATACTGCCTAACGAACTTTTTTTTTTTTTTACGCGGAGTCACCTAGTGCAG", "binding signal": "16400 fluorescence intensity (a.u.)"}, {"sequence": "ATCTTCCCTTACAGTGACATCCTTTGTTCTTGCCGTCTCTCGGAGTCACCTAGTGCAG", "binding signal": "17600 fluorescence intensity (a.u.)"}, {"sequence": "TCATTCATATTATTTATTATTTAGTTGTTTGACTTTTTTTCGGAGTCACCTAGTGCAG", "binding signal": "9600 fluorescence intensity (a.u.)"}, {"sequence": "TCAATCAACGGCTACTTGTATGTAATCTCCACGCATTCCACGGAGTCACCTAGTGCAG", "binding signal": "8630 fluorescence intensity (a.u.)"}, {"sequence": "CGTCCTTATATAATTGTTTTACTTGGTGATTTCATCTGGTCGGAGTCACCTAGTGCAG", "binding signal": "64500 fluorescence intensity (a.u.)"}, {"sequence": "TGCTTGCTTGCTTGGTTTGATTGGTGGAGGTGGGAGGAGTCGGAGTCACCTAGTGCAG", "binding signal": "8520 fluorescence intensity (a.u.)"}, {"sequence": "GATTTAGTTTTAGTTTTTGTTTTTTTCCCACTTGGTTCTTCGGAGTCACCTAGTGCAG", "binding signal": "9450 fluorescence intensity (a.u.)"}, {"sequence": "CCTCCTTTTGACTCAGCAAGTCAATTGTGGTCAACCTGCCCGGAGTCACCTAGTGCAG", "binding signal": "8970 fluorescence intensity (a.u.)"}, {"sequence": "GCCGACTCTTACTCCTCCGCCCACTCACCACGCGCGCTGCCGGAGTCACCTAGTGCAG", "binding signal": "11000 fluorescence intensity (a.u.)"}, {"sequence": "GATGGCCTTGACCATGCAGAAACAGGCATGGTTTCCTTCGCGGAGTCACCTAGTGCAG", "binding signal": "64500 fluorescence intensity (a.u.)"}, {"sequence": "GGAGAGATGCCATGCCGCGCTATGTTGTTCAACTTCAAACCGGAGTCACCTAGTGCAG", "binding signal": "8400 fluorescence intensity (a.u.)"}, {"sequence": "TGCAGTGGCTCCGTCGCTCAGTGAACATCCAGTCCCATTTCGGAGTCACCTAGTGCAG", "binding signal": "9900 fluorescence intensity (a.u.)"}, {"sequence": "ATTGCATCGCCCATTTCGCTCATGGATCAGTAGGTAGCCACGGAGTCACCTAGTGCAG", "binding signal": "8190 fluorescence intensity (a.u.)"}, {"sequence": "AGTCAGTGACATCTATCTTTTCATCGATGTGTCTATTGCCCGGAGTCACCTAGTGCAG", "binding signal": "8640 fluorescence intensity (a.u.)"}, {"sequence": "ACCCATCCATCGCCAGCCATGCACACCCTCGCTCTGACGACGGAGTCACCTAGTGCAG", "binding signal": "8640 fluorescence intensity (a.u.)"}, {"sequence": "CAACGAGGAGCGATGCATATCTAGCAGTTTTGTTTTTCATCGGAGTCACCTAGTGCAG", "binding signal": "8420 fluorescence intensity (a.u.)"}, {"sequence": "TACACCCTTGGGCCCACCTGTCAACCTCTCACCCTATATTCGGAGTCACCTAGTGCAG", "binding signal": "11900 fluorescence intensity (a.u.)"}, {"sequence": "GATGAGTCCTCACCTGAGTTTCTTCCGTCCATGGCGGCCGCGGAGTCACCTAGTGCAG", "binding signal": "10500 fluorescence intensity (a.u.)"}, {"sequence": "ATCCCCAGCCTCCAATACCGGTCCCGTGCTTGTTTTTCTTCGGAGTCACCTAGTGCAG", "binding signal": "9470 fluorescence intensity (a.u.)"}, {"sequence": "AATTCGTACTTTTTCCTTTGTGTTTTGTCTATCTTAAATTCGGAGTCACCTAGTGCAG", "binding signal": "14300 fluorescence intensity (a.u.)"}, {"sequence": "AAACCCACCCACCCAGCGCTTCTTCTTTCCTTTCTTTATTCGGAGTCACCTAGTGCAG", "binding signal": "12900 fluorescence intensity (a.u.)"}, {"sequence": "TTTCCAACCTGATCGGGTGCTGCCTTTTCATTCTTCCCTCCGGAGTCACCTAGTGCAG", "binding signal": "8430 fluorescence intensity (a.u.)"}, {"sequence": "ATTTCCCCTGAACTCTACGTTTACAGGTTATGGTTATCTCCGGAGTCACCTAGTGCAG", "binding signal": "8350 fluorescence intensity (a.u.)"}, {"sequence": "ATACATATTTTTTTCTCTATTTCTGCCCAACATGTTTTTCCGGAGTCACCTAGTGCAG", "binding signal": "8950 fluorescence intensity (a.u.)"}, {"sequence": "AAGGGTTATCGACCTACGCCTGCTGGCCCTTTTCGGCTTTCGGAGTCACCTAGTGCAG", "binding signal": "9300 fluorescence intensity (a.u.)"}, {"sequence": "TGTCAGGTCAAATCGGGGAGGCGGGGTGCGTACCAACGGTCGGAGTCACCTAGTGCAG", "binding signal": "11900 fluorescence intensity (a.u.)"}, {"sequence": "CGTTGGAACGTGCGGGTGTGGGGAAACTGAGGGTGAGGATCGGAGTCACCTAGTGCAG", "binding signal": "8600 fluorescence intensity (a.u.)"}, {"sequence": "GCTGTGGCGGAGGTGGGGAGGTGGAGGTGGAGGGGAGATGCGGAGTCACCTAGTGCAG", "binding signal": "24600 fluorescence intensity (a.u.)"}, {"sequence": "GAGGTGGGTGTGGAACTGTGGATGCGGGTCGGGGAGATCGCGGAGTCACCTAGTGCAG", "binding signal": "16900 fluorescence intensity (a.u.)"}, {"sequence": "CTGTGCGGGAGGTGGAGATGGAGATGGTGGGTGGATCGGACGGAGTCACCTAGTGCAG", "binding signal": "8630 fluorescence intensity (a.u.)"}, {"sequence": "CGCTCGGCGGTGAGGTGGAGGTGGAGGTGGGTGGGAGATGCGGAGTCACCTAGTGCAG", "binding signal": "12900 fluorescence intensity (a.u.)"}, {"sequence": "TGGTGGTGGTGGTGGCTGTAGTGTGGAGGTGGTGGGGAGTCGGAGTCACCTAGTGCAG", "binding signal": "16700 fluorescence intensity (a.u.)"}, {"sequence": "GATGCGGGTGAGGTGCCGCGCTGTGGGGAGAGAGGGTGGGCGGAGTCACCTAGTGCAG", "binding signal": "8560 fluorescence intensity (a.u.)"}, {"sequence": "AAACGCTGTGGTGGGTGGTGGTGCGGATGGGGAGGTGTGGCGGAGTCACCTAGTGCAG", "binding signal": "14100 fluorescence intensity (a.u.)"}, {"sequence": "TCGGCGGCGAGGTGGTGGCGGTGGCGGTGGTGGGAGTAGTCGGAGTCACCTAGTGCAG", "binding signal": "15200 fluorescence intensity (a.u.)"}, {"sequence": "GGGAGATTTGTTGCAACGGAGGGCATTGAGTGGTGGGGACCGGAGTCACCTAGTGCAG", "binding signal": "8570 fluorescence intensity (a.u.)"}, {"sequence": "TGCATTGACCAGGTCAACGGGAGAGGGAGGGGCAAAATCGCGGAGTCACCTAGTGCAG", "binding signal": "19600 fluorescence intensity (a.u.)"}, {"sequence": "CATCTGATCGGCATCGGCATCGTCCTCGTCCTCGGCATCACGGAGTCACCTAGTGCAG", "binding signal": "9990 fluorescence intensity (a.u.)"}, {"sequence": "TCTGGGTATCCTCTGTTATGTCATCTTCACCTCCATTTGGCGGAGTCACCTAGTGCAG", "binding signal": "8690 fluorescence intensity (a.u.)"}, {"sequence": "CTGCTAGCCCGGTTAATCTACCAAAACCCGTCTTGATTTACGGAGTCACCTAGTGCAG", "binding signal": "9070 fluorescence intensity (a.u.)"}, {"sequence": "TTAGTATAGCTGTATTCTTCCCAACTTCCTATTTTCCTCTCGGAGTCACCTAGTGCAG", "binding signal": "8540 fluorescence intensity (a.u.)"}]}]}
